Screening results deposited in PubChem by National Center for Advancing Translational Sciences (NCATS).
D3 antag: qHTS of D3 Dopamine Receptor Antagonist: qHTS. 360,000 tested, 2.5% active. AID 652054, 2013. D(3) dopamine receptor (Homo sapiens), P35462. max response, negative = inhibition, %. D3R cells, DiscoveRx beta-arrestin luminescence, antagonist mode; active compounds read low; in the data active = max response below about -50%; inconclusive = no clear call, values can overlap the other calls; note: % is set by controls: 0 for no effect and ±100 for the full control effect
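Cells plated overnight at 1500 cells/well, then exposed to library compounds with dopamine controls for 90 minutes at 37 degrees C. DiscoveRx reagent added for 30–60 minutes at room temperature; luminescence read, quantitative HTS format.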
D3 ag: qHTS of D3 Dopamine Receptor Agonist: qHTS; AID 652048, 2013; D3R DiscoveRx beta-arrestin cells, luminescence, 90 min; D(3) dopamine receptor (Homo sapiens), P35462; max activation, %; 410,000 tested, 0.58% active; in the data active = max activation above about 30%; note: 0% is about no effect
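Agonist-mode cell screen: cells plated at 1500/well and incubated overnight at 37 °C, then exposed to library compounds for 90 min at 37 °C. Detection reagent was added for 30–60 min at room temperature, and luminescence was read.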
PI4K2A block: qHTS for small molecular inhibitors of PI4K2A. Phosphatidylinositol 4-kinase type 2-alpha (Homo sapiens), Q9BTU6. purified PI4K2A, ADP-Glo luminescence, 1 h; active compounds read low. activity change, negative = inhibition, % at 76.9 µM. 420,000 tested, 0.13% active; in the data active = activity change below about -50%; inconclusive = mostly about -30% to -49%;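 note: -100% = wells without enzyme as full effect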
Target sequence (Q9BTU6 whole entry, looked up): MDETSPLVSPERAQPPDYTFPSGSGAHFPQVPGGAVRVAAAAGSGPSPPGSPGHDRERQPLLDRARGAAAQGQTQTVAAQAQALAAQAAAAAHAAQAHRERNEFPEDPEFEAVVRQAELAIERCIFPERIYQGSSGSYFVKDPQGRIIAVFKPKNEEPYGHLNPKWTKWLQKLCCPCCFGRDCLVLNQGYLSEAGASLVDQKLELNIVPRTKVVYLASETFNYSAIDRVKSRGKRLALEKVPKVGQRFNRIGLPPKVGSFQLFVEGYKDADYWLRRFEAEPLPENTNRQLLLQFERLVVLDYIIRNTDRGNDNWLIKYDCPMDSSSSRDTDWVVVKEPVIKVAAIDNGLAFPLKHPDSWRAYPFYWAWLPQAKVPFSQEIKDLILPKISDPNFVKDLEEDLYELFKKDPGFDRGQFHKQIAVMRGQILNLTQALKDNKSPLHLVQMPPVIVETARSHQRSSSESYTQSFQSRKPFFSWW
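In this quantitative HTS, ADP production by PI4K2A was quantified luminescently after 1 h at ambient temperature; 100 microM adenosine served as plate-quality control.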
PI5P4Ka inh: qHTS for Inhibitors of phosphatidylinositol 5-phosphate 4-kinase (PI5P4K) | Phosphatidylinositol 5-phosphate 4-kinase type-2 alpha (Homo sapiens), P48426 | PI5P4Kalpha enzyme, ADP-Glo luminescence, 60 min; active compounds read low | max response, % | AID 652105, 2013 | 330,000 tested, 1.2% active; active = max response of -50% or lower; inconclusive = between -30% and -50%; inactive = -30% or higher; note: value at the top dose of about 77 µM; % is set by controls: 0 for no effect and ±100 for the full control effect
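PI5P4Kalpha ADP-Glo assay; 5 microM ATP final; 60 min RT reaction; HEPES pH 7.4/EGTA/CHAPS, 5% DMSO; controls lacking substrate or enzyme; luminescent end-point.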
LDHA block: qHTS assay for inhibitors of human lactate dehydrogenase. 480,000 tested, 0.15% active. AID 1347041, 2019. activity change, % (values are at about 110 or 230 µM). purified LDHA, NADH/diaphorase-resazurin fluorescence; active compounds read low; in the data active = activity change below about -30%; inconclusive = mostly about -25% to -30%;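 note: plate controls were DMSO wells for no effect and wells without enzyme for full effect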
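Resorufin fluorescence (ex540/em590), read at 0 and 20 min after diaphorase/resazurin addition, reports the NADH left after a 5 min room-temperature reaction of 2 nM human LDH5 with 0.06 mM NADH and 0.2 mM pyruvate.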
* = called active by the depositor; ? = inconclusive; · = not tested or not shown; ! = repeats disagree. An excerpt weighted towards active compounds, which were near 3.3% of everything screened.

SMILES | D3 antag | D3 ag | PI4K2A block | PI5P4Ka inh | LDHA block
CCc1nc(SCc2coc(-c3cccc(Cl)c3)n2)n[nH]1 | · | · | · | · | -6
CCCN(CCC)S(=O)(=O)c1nc(C)c(Cl)c(C)c1C#N | · | · | · | · | -4
O=C(c1ccncc1)N1N=C(C(F)(F)F)CC1(O)C(F)(F)F (configuration not stated) | · | · | · | · | -12
COC(=O)C1CCCN1C(=O)C1CCCN1C(=O)CNC(=O)OCc1ccccc1 (configuration not stated) | -54* | 2 | 5 | -1 | -3
Cc1nc2cc(NC(=O)c3cc(S(=O)(=O)Nc4ccc(C)c(Cl)c4)ccc3Cl)ccc2o1 | · | · | · | · | 10
O=C(NCC12CC3CC(CC(C3)C1)C2)Nc1ccc(Cl)cc1F | · | · | · | · | -17
CSc1cccc(NC(=O)c2ccc(CN3CCc4ccccc4C3)cc2)c1 | -96* | -7 | 3 | ? | -8
N#CC1=C(N)SC(N)=C(C#N)C1c1cccc(Oc2ccccc2)c1 | -15 | 10 | 9 | · | 7
Cc1ccc2nc(NC(=O)c3ccccn3)sc2c1 | ? | -7 | -15 | -9 | 0
C#CCOCCOCCOCCNc1nc(N2CCN(C(=O)CCCCCCCCCCNC(=O)[C@H](CCCCN)n3cc(CCO)nn3)CC2)nc(N2CCN(C(=O)CCCCCCCCCCNC(=O)[C@@H]([C@H](C)O)n3cc(C)nn3)CC2)n1 | 1 | 1 | -4 | -84* | 0
FC(F)(F)c1ccc(Cl)c(Nc2nnc(-c3ccncc3)s2)c1 | -56* | -8 | · | -1 | 0
O=c1[nH]c(/C=C/c2cccc([N+](=O)[O-])c2)c([N+](=O)[O-])c(=O)[nH]1 | -16 | 0 | -12 | -67* | -14
COc1cc(CN2CCN(Cc3ccc(SC)cc3)CC2)cc(OC)c1O | ? | -15 | 0 | -2 | 1
CCOc1cc(C(c2c(O)nc(SC)[nH]c2=O)c2c(O)nc(SC)[nH]c2=O)ccc1O | -3 | -7 | -19 | ? | 9
CC(=O)c1ccc(NC(=O)c2ccc3nc(-c4ccco4)c(-c4ccco4)nc3c2)cc1 | 1 | -3 | -56* | -110* | 6
CCOC(=O)CC(NC(=O)CCc1c(C)nc2c(-c3ccccc3)c(C)nn2c1C)c1ccc(OC(C)C)cc1 (configuration not stated) | · | 36* | -10 | · | -3
Cn1c(=O)c2sccc2n(CC(=O)NCC2CCCO2)c1=O (configuration not stated) | · | · | · | · | -41*
CCOC(=O)C1=C(C)N(c2ccc(OC)cc2)C(=O)/C1=C\c1cccs1 | -20 | 72* | 1 | 3 | -7
C[C@H]1[C@@H](OC(=O)NCCc2c[nH]c3ccccc23)CC[C@@]23CCCN2C(=O)CCC[C@@H]13 | · | · | -2 | · | ·
O=c1[nH]c(=S)[nH]c2c1C(c1cccc(C(F)(F)F)c1)OC(CCc1ccccc1)C2 (configuration not stated) | -71* | -6 | -6 | -26 | -1
CCn1cc([N+](=O)[O-])c(C(=O)N2N=C(c3ccc(Cl)c(Cl)c3)CC2c2ccccc2O)n1 (configuration not stated) | 17 | 15 | 1 | 1 | 2
Cc1cc(C)c(CN2CCN(C(=O)CC[C@H]3O[C@@H](n4ccc(=O)[nH]c4=O)[C@H](O)[C@@H]3O)CC2)c(C)c1 | -69* | -13 | -7 | -7 | -3
Cc1ccnc(SCc2nc3cc(NC(=O)c4cccc(Br)c4)ccc3n2C)n1 | · | · | · | · | 7
Cc1c(C(=O)N(C)c2ccccc2)nnn1-c1ccc(F)cc1 | · | · | · | · | -2
O=S1(=O)CCO[C@H]2Cc3ccccc3[C@H]2N1Cc1ccc(Cl)cc1 | -7 | 54* | 1 | 1 | 3
SMILES | D3 antag | D3 ag | PI4K2A block | PI5P4Ka inh | LDHA block
Cc1ccc(-n2sc3cc(F)ccc3c2=O)c(C)c1 | -15 | -2 | 1 | -87* | -4
CC(C)(C)c1nn(-c2ccccc2)c2[nH]c(=O)c(CNc3ccc4c(c3)OCCO4)cc12 | -75* | -46 | -4 | · | 4
COc1ccc2ccccc2c1CN1CCN(C(=O)c2ccco2)CC1 | -10 | 48* | 0 | 3 | 1
CCOc1ccc(S(=O)(=O)[C@H]2CS(=O)(=O)C[C@@H]2N2CCN(c3ccc(F)cc3)CC2)cc1 | · | · | · | · | -2
Cc1cc(NS(=O)(=O)c2ccc(NC(=O)CSc3nc4sc(C(=O)O)c(C)c4c(=O)[nH]3)cc2)no1 | 3 | 3 | -4 | -81* | -8
CCn1c(SCC(=O)c2ccc(C)cc2)nnc1-c1ccoc1C | -14 | 8 | 16 | -5 | -10
CCCn1cc2c(c1-c1ccc(C)cc1)c(=O)n(C)c(=O)n2C | 5 | 3 | 0 | -1 | -8
CC1(Oc2ccccc2-c2ccno2)CCN(Cc2csc3ccccc23)C1 (configuration not stated) | -78* | -21 | 1 | 28 | -7
O=C(CSc1nnc(NC(=O)C2CCC2)s1)Nc1ccc(N2CCOCC2)cc1 | -73* | -11 | -5 | -9 | 6
C=CCN(c1ccccc1)S(=O)(=O)c1cccc(C(=O)NNC(=O)c2ccccc2O)c1 | 9 | 3 | 5 | -56* | -1
O=C(Cc1ccccc1)Nc1ccc2oc(-c3cccc(Cl)c3)nc2c1 | · | · | · | · | -3
CCN(CC(=O)NC(=O)NC1CCCCC1)CC(C)C#N (configuration not stated) | · | · | · | · | 0
Cc1cc(C)c(C(=O)CC(=O)c2ccccc2Cl)c(O)c1 | -64* | -12 | 5 | 14 | 6
CC(Nc1ccc(Cl)cc1)c1cc(Cl)ccc1O (configuration not stated) | -55* | -1 | -3 | 2 | 2
Cc1ccc(C)c(Cn2c(N3CCC(C(=O)N4CCC(C(N)=O)CC4)CC3)nc3ccccc32)c1 | · | · | · | · | 1
Cc1ccc2oc3c(c(=O)c2c1)C(c1cccc(Br)c1)N(Cc1ccco1)C3=O (configuration not stated) | -56* | 4 | -4 | · | -10
O=Cc1c(Cl)nc2ccccn2c1=O | -67* | -5 | -1 | 5 | 1
CC1(C)Cc2c(c(-c3ccco3)nc3sc4c(NCCO)ncnc4c23)CO1 | 47 | 4 | 1 | -2 | -4
COc1ccc(-c2csc(NC(=O)c3cccc(S(=O)(=O)N4CCN(C)CC4)c3)n2)cc1 | -51* | -2 | 1 | 6 | 0
COc1ccc(OCCN2CCC(C(=O)NC(c3ccc(Cl)cc3)c3ncccc3C)CC2)cc1 (configuration not stated) | -73* | -19 | -1 | -2 | -3
COc1ccc(C(=O)Nc2ccc3nc(N4CCCC4)sc3c2)c(OC)c1 | · | · | · | · | 0
Cc1ccc(-c2nc(NCC(=O)Nc3cccc(C(=O)O)c3)c3ccccc3n2)cc1 | · | · | · | · | -5
Cc1cc(/C=C2\C(=N)N3N=C(c4ccco4)SC3=NC2=O)c(C)n1Cc1ccccc1 | -2 | 5 | -14 | -62* | -2
N#Cc1cccc(C(=O)OCc2cccc3cccnc23)c1 | · | · | · | · | 9
Cc1ccc(NC(=S)NCc2cccn2C)cc1 | -16 | 32* | -3 | · | 4
O=C(Nc1cccc(N2CCCC2)c1)c1cccs1 | -51* | -33 | 0 | · | 11
O=C(c1ccc(F)cc1)C1CCN(CCn2c(=O)[nH]c3ccccc3c2=O)CC1 | -51* | -58 | 2 | -3 | 0
COc1cccc(-c2[nH]nc3c2C(c2ccc(O)cc2)C(C#N)=C(N)O3)c1 (configuration not stated) | · | · | · | · | 0
